SMN2 splice up – SMN2 splice variant enhancement. HEK293 SMN2-luciferase splicing reporter, luminescence, 30-36 h. Potency, µM (top dose mostly 46.1 µM), hits mostly activators. 2.8% of 210,000 active; also: nearly all actives have a fitted effect of over 55% in size
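qHTS luciferase splicing reporter: luminescence rises when SMN2 exon 7 is included in transfected HEK293 cells. Compound exposure lasted 30-36 h at 37C, with 4.5 mM final sodium butyrate as control, followed by a ONE-Glo read.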
FLuc counter – inhibits or activates purified firefly luciferase, miR-21 counter-screen; purified FLuc, Km substrates, luminescence inhibition; Potency, µM (doses to about 57.5 µM), most hits filed as inhibitors; 6.9% of 360,000 active; AID 588342; also: nearly all actives have a fitted effect of over 55% in size
Target sequence (P08659 whole entry, looked up): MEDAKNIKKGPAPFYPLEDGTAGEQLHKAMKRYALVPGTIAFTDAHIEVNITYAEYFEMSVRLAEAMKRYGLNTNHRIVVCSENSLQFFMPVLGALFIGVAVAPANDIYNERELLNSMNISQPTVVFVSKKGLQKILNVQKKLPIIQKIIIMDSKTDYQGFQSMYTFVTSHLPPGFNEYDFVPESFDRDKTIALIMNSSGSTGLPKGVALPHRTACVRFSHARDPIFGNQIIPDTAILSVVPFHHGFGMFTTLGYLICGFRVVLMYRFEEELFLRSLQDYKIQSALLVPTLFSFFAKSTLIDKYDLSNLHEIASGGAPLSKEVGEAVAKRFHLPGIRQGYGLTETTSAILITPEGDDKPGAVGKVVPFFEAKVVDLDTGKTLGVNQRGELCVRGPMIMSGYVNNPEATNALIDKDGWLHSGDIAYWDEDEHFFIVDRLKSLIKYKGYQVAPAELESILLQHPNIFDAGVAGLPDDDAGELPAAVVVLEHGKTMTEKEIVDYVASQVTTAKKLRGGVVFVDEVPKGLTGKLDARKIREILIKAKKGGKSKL
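Purified P. pyralis luciferase, 10 nM final, with Km-level 10 uM D-luciferin and 10 uM ATP in 50 mM Tris acetate pH 7.5, 10 mM Mg acetate, 0.01% Tween-20, 0.05% BSA; 6-point qHTS titration about 60 µM downward; luminescence read.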
ELG1 genotox – inducers of genotoxicity in HEK293T ELG1-luciferase cells | Potency, µM (top dose mostly 46 µM), actives largely listed as activators | HEK293T ELG1-luciferase reporter, luminescence, 16 h | 1.3% of 330,000 active; also: nearly all actives have a fitted effect of over 60% in size
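Genotoxicity was scored as increased ELG1-luciferase reporter signal, measured by ONE-Glo luminescence (30 min, room temperature). Compound or vehicle exposure of the HEK293T reporter cells lasted 16 hr at 37°C.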
Rab9 promoter act – activators of Rab9 promoter. Potency, µM (top dose mostly 9.22 µM), usual class: activators. 2.8% of 320,000 active. Huh7 Rab9 promoter-luciferase reporter, luminescence, 24 h; also: nearly all actives have a fitted effect of over 60% in size
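Measured in stably transfected Huh7 cells bearing a Rab9 promoter–luciferase construct: 24 h compound treatment at 37 °C, followed by luminescence detection.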
NPC1 prom act – NPC1 promoter activation. Huh7 NPC1 promoter luciferase reporter, 24 h. Potency, µM (highest dose often 9.22 µM), usual class: activators. 2.4% of 320,000 active. AID 485313; also: nearly all actives have a fitted effect of over 60% in size
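Huh7 reporter cells (NPC1 promoter driving luciferase) are dosed with compound for 24 h at 37 °C, 5% CO2; luciferase detection reagent is then added and luminescence measured after 10 min at ambient temperature.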
uPA generation – blocks generation of uPA at the cell surface | cell surface uPA generation assay, qHTS | Potency, µM (doses to about 38.3 µM), usual class: inhibitors | 0.31% of 330,000 active; active = well fitted inhibition curve with a large enough effect; inconclusive = small, poorly fitted or top-dose-only effect; inactive = no such curve, though single readings can be large or run the other way; tested in mouse RAW 264.7 cells; also: nearly all actives have a fitted effect of over 55% in size
Hits are given with their value; [ ] = another dose, or the depositor's remark. Most compounds without a hit are left out; they make up all but 7.3% or so of the library. Unless noted, calls follow the shape of the dose curve; as a rule, active = well fitted curve in the direction sought with a large enough effect; inconclusive = small, poorly fitted or top-dose-only effect, or another doubt; inactive = no such curve, though single readings can be large; an effect the other way counts as inactive or inconclusive.

For O=C(COC(=O)COc1ccccc1Cc1ccccc1)Nc1cccnc1Cl the results were SMN2 splice up 5.6µM, FLuc counter inactive, ELG1 genotox inactive, Rab9 promoter act inactive, NPC1 prom act inactive and uPA generation inactive.
`O=C(Nc1sc2c(c1C(=O)O)CCCC2)c1ccc(Cl)cc1` gave FLuc counter 19µM, ELG1 genotox inactive, Rab9 promoter act inactive, NPC1 prom act inactive and uPA generation inactive.
Cc1cc(C)n(C(=O)CCCCCCCCC(=O)n2nc(C)cc2C)n1 was read as SMN2 splice up inactive, FLuc counter inactive, ELG1 genotox inactive, Rab9 promoter act inactive, NPC1 prom act inactive and uPA generation inactive.
Screening O=C(CN1CCCC1)Nc1ccc(NC(=O)Nc2ccccc2Cl)cc1 returned SMN2 splice up inactive, FLuc counter 21µM, ELG1 genotox inconclusive, Rab9 promoter act inactive, NPC1 prom act inactive and uPA generation inactive.
For CCc1ccc(CNC(=O)Cc2c(C(=O)O)c(C)cn2C)cc1 the results were FLuc counter inactive.
Screening CN=C1S/C(=C\c2cc(C)n(-c3ccccc3F)c2C)C(=O)N1C returned SMN2 splice up inactive, FLuc counter 0.338µM, ELG1 genotox inconclusive, Rab9 promoter act 1.58µM and NPC1 prom act inconclusive.
Screening Cc1c(C(=O)Nc2cccnc2)oc2ccc(Br)cc12 returned FLuc counter 2.7µM, ELG1 genotox 18µM, Rab9 promoter act 3.2µM, NPC1 prom act inconclusive and uPA generation inactive.
Screening CCC(C)c1ccc(OCc2ccc(C(=O)OC)o2)cc1 (stereo not given) returned FLuc counter inconclusive, ELG1 genotox inconclusive, Rab9 promoter act 0.5µM, NPC1 prom act 0.63µM and uPA generation inactive.
`Cc1nc(/C(N)=N/OC(=O)c2ccc(Cl)cc2)c(C(F)(F)F)o1` gave FLuc counter 7.6µM, ELG1 genotox inactive, Rab9 promoter act inactive, NPC1 prom act inactive and uPA generation inactive.
`Cn1cc(/C=C/C(=O)N2CCCC(C(=O)c3ccc(C(C)(C)C)cc3)C2)cn1` (stereo not given) gave FLuc counter 17µM, ELG1 genotox inactive, Rab9 promoter act inactive, NPC1 prom act inactive and uPA generation inactive.
Screening Cn1c(=O)c2ncn(CC(=O)Nc3cccc(-c4nc5ccccc5s4)c3)c2n(C)c1=O returned SMN2 splice up inactive, FLuc counter 3.79µM, ELG1 genotox inactive, Rab9 promoter act inconclusive, NPC1 prom act 3.16µM and uPA generation inactive.
For Cc1ccc(N=Nc2c(N)n[nH]c2N)cc1 the results were FLuc counter 15.1µM, ELG1 genotox inconclusive, Rab9 promoter act inactive, NPC1 prom act inconclusive and uPA generation inactive.
Cc1c(/C=N/NC(=O)c2cc(=O)[nH]c(=O)[nH]2)c2ccccn2c1C(=O)c1ccccc1 was read as SMN2 splice up inactive, FLuc counter 24µM, ELG1 genotox inactive, Rab9 promoter act inactive and NPC1 prom act inactive.
`Cc1ccc(-c2csc(NC(=O)CSc3nc4ccccc4o3)n2)cc1` gave SMN2 splice up 14µM, ELG1 genotox inconclusive, Rab9 promoter act inactive, NPC1 prom act inactive and uPA generation inactive.
`CC(C)OC(=O)[C@@H]1CC[C@H](C)[C@@H](CCCCO)O1` gave SMN2 splice up inactive.
`COc1ccc2c(c1)CC(C(=O)NCc1ccc(F)cc1)CO2` (stereo not given) gave FLuc counter inactive.
For O=C(Nc1ccc(Cl)c(-c2nc3cc(Cl)ccc3o2)c1)c1cc([N+](=O)[O-])ccc1N1CCOCC1 the results were SMN2 splice up inactive and FLuc counter inactive.
Screening CCOc1ccc(OCC)c(-c2c(=O)n(OCc3ccc(C(C)(C)C)cc3)c3ccccc3[n+]2[O-])c1 returned SMN2 splice up inactive, FLuc counter 8.49µM, ELG1 genotox inactive, Rab9 promoter act inactive and NPC1 prom act inactive.
`CCc1ccc(CNC(=O)CN2C(=O)c3cccnc3Oc3ccc(Cl)cc32)cc1` gave FLuc counter inactive.
`COc1ccc(C(=O)/C=C\N2CCOCC2)cc1` gave FLuc counter 23.9µM, ELG1 genotox inconclusive, Rab9 promoter act inactive, NPC1 prom act inactive and uPA generation inactive.
`CCOC(=O)C1CCN(c2ncnc3c(C)csc23)CC1` gave FLuc counter 11µM, ELG1 genotox inconclusive, Rab9 promoter act inconclusive, NPC1 prom act inactive and uPA generation inactive.
Screening O=C(Nc1ccccn1)c1cc(-c2ccc(Cl)s2)nc2ccccc12 returned FLuc counter inconclusive, ELG1 genotox inactive, Rab9 promoter act inactive, NPC1 prom act inactive and uPA generation inactive.
For Cc1ccc(-c2nnc(Nc3ccc(Cl)c(Cl)c3)c3ccccc23)cc1S(=O)(=O)NCCO the results were SMN2 splice up inactive and FLuc counter inconclusive.
Screening Cc1ccc2nc(SCC(=O)c3c(C)[nH]c4ccccc34)[nH]c2c1 returned SMN2 splice up inactive, FLuc counter inconclusive, ELG1 genotox inactive, Rab9 promoter act inactive, NPC1 prom act inactive and uPA generation inactive.
CCOc1c(Br)cc(C(=O)N2CCCN(C)CC2)cc1OC was read as FLuc counter inactive, ELG1 genotox inactive, Rab9 promoter act inactive, NPC1 prom act inactive and uPA generation inactive.
For COc1ccc(S(=O)(=O)N2CCCCC2)cc1NC(=O)Cc1cccs1 the results were FLuc counter inactive, ELG1 genotox inactive, Rab9 promoter act inactive, NPC1 prom act inactive and uPA generation inactive.
COc1ccc(NC(=O)c2cccc(Oc3ccccc3)c2)cn1 was read as FLuc counter 19µM, ELG1 genotox inactive, Rab9 promoter act inactive, NPC1 prom act inactive and uPA generation inactive.
`Cc1cc(N2CCN(C)CC2)nc2ccc(NC(=O)Nc3ccccc3Br)cc12` gave FLuc counter 1.5µM.
For Cc1nnc(SCc2nc3ccccc3s2)n1-c1ccccc1 the results were SMN2 splice up inconclusive, FLuc counter 15µM, ELG1 genotox inconclusive, Rab9 promoter act inactive, NPC1 prom act inactive and uPA generation inactive.
CCC(=O)N1CCc2cc(Br)cc(S(=O)(=O)CCC(=O)N(CC)Cc3ccccc3)c21 was read as SMN2 splice up inactive and FLuc counter inactive.
`O=C(O)c1cc(-c2cccs2)nc2ccc(F)cc12` gave FLuc counter inconclusive, ELG1 genotox inactive, Rab9 promoter act inactive, NPC1 prom act inactive and uPA generation inactive.
`O=C(C1CC1)N1CCN(c2nc3c(Cl)cccc3s2)CC1` gave FLuc counter inactive.
Screening Cc1nc2nc(SCC(=O)Nc3cccc(Cl)c3)nn2c(C)c1Cc1ccccc1 returned FLuc counter inactive.

From PubChem
